Consider seven compounds from PubChem BioAssay (EPA / NIEHS).

The structures appear in SMILES notation. Several values for one entry are separate records, joined by “and”; a condition that tells them apart may be missing. Equal entries are not always repeated. Results filed as inconclusive are left out. Some structures have more than one record in an assay (separate samples or runs), and their calls can disagree. Activity calls are given as the source filed them. The calls were made as follows, unless noted: active = hit-call score of the fitted dose curve at least 0.9, where 1 is the maximum; inactive = score below 0.9.

Assay [1] in a line: IUF_NPC1b_proliferation_BrdU_72hr: Leibniz Research Institute for Environmental Medicine (IUF) 72-hour Neural Progenitor Cell Bromodeoxyuridine (BrdU) Proliferation Assay (NPC1b) (AID 2284207). An outline of the steps: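 Neural progenitor spheres of human fetal origin are treated for three days; BrdU added for the last 16 h is quantified by luminescence ELISA, with DMSO as baseline and EGF/FGF omission as positive control.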

A short description of assay [2]: IUF_NPC1a_proliferation_area_72hr: Leibniz Research Institute for Environmental Medicine (IUF) 72-hour Neural Progenitor Cell Proliferation Area Assay (NPC1a) (AID 2284208). An outline of the steps: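 Spheres of 0.3 mm are plated singly in growth-factor medium and exposed from day 0. After three days at 37C and 5% CO2, sphere area is measured by phase contrast imaging, with activity referenced to DMSO.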

Assay [3] is described as follows: IUF_NPC1_viability_72hr: Viability Assessment at 72 hours in the Leibniz Research Institute for Environmental Medicine (IUF) Neural Progenitor Cell Proliferation Assay (NPC1) (AID 2284209). An outline of the steps: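 Spheres of primary human neural progenitors were plated singly in proliferation medium and treated for 72 h. Mitochondrial reduction of resazurin was then measured by fluorescence and analysed against DMSO controls.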

Assay [4] can be described thus: CCTE_Mundy_HCI_Cortical_Synap_Neur_Matur_NeuriteSpotCountPerNeuriteLength: CCTE's Synaptogenesis and Neurite Maturation Assay in rat cortical cells for Neurite Spot Count per Neurite Length, Mundy Lab (AID 2284210). An outline of the steps: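 Neurite-associated synapse density (synaptophysin puncta per unit neurite length) is measured by fluorescence high-content imaging in rat cortical cultures treated from DIV 7 and fixed at DIV 12, with DMSO as negative control.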

Assay [5] in a line: CCTE_Mundy_HCI_Cortical_Synap_Neur_Matur_BPCount: CCTE's Synaptogenesis and Neurite Maturation Assay in rat cortical cells for Branch Point Count, Mundy Lab (AID 2284211). An outline of the steps:
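HCI read-out of branch points from MAP2/synaptophysin/Hoechst immunofluorescence; rat cortical cultures, AraC DIV 5, dosing DIV 7, fixed DIV 12; fit in positive direction vs DMSO baseline.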

Assay [6] in a line: CCTE_Mundy_HCI_Cortical_NOG_NeuriteCount: CCTE's Neurite Outgrowth Assay in rat cortical cells for Neurite Count, Mundy Lab (AID 2284212).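 Also: cells fixed about two days after chemical exposure began.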 An outline of the steps:
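Rat cortical primary cells; compound added 2 h post-plating, 1/10 dilution of working solution. Anti-betaIII-tubulin/AF488 ICC; ArrayScan neurite count vs DMSO.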

Assay [7] is described as follows: CCTE_Mundy_HCI_Cortical_Synap_Neur_Matur_NeuriteLength: CCTE's Synaptogenesis and Neurite Maturation Assay in rat cortical cells for Neurite Length, Mundy Lab (AID 2284214). An outline of the steps:
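Cultures of rat primary cortical cells received chemical at DIV 7 and were fixed at DIV 12, after glial arrest with AraC at DIV 5. Neurite length was measured by automated imaging of MAP2 immunofluorescence.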

The nature of assay [8]: CCTE_Mundy_HCI_Cortical_Synap_Neur_Matur_NeuriteSpotCountPerNeuron: CCTE's Synaptogenesis and Neurite Maturation Assay in rat cortical cells for Neurite Spot Count per Neuron Count, Mundy Lab (AID 2284215). An outline of the steps: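 Rat cortical primary cultures; AraC DIV 5 to arrest glia; dosing + media change DIV 7; fixed DIV 12. Anti-MAP2/anti-synaptophysin, Hoechst nuclei; HCI puncta count per neuron, positive fitting direction vs DMSO.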

Assay [9] in a line: CCTE_Mundy_HCI_Cortical_Synap_Neur_Matur_SynapseCount: CCTE's Synaptogenesis and Neurite Maturation Assay in rat cortical cells for Synapse Count, Mundy Lab (AID 2284218). An outline of the steps:
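Cells were plated, allowed 2 hr to attach, treated with AraC at DIV 5, then exposed to chemicals from DIV 7 until DIV 12. After fixation and MAP2/synaptophysin immunolabelling, synapses per neuron were quantified by automated imaging against DMSO.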

Assay [10] is described as follows: CCTE_Mundy_HCI_Cortical_Synap_Neur_Matur_CellBodySpotCount: CCTE's Synaptogenesis and Neurite Maturation Assay in rat cortical cells for Cell Body Spot Count, Mundy Lab (AID 2284223). An outline of the steps: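 Rat cortical neurons; AraC @ DIV 5; dose + media change DIV 7; fix DIV 12; anti-MAP2/anti-synaptophysin IF, Hoechst; HCI count of soma synaptophysin puncta/neuron; DMSO = negative control.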

Assay [11] can be described thus: CCTE_Mundy_HCI_hNP1_Pro_ResponderAvgInten: CCTE's Proliferation Assay in human neuroprogenitor cells, Mundy Lab (AID 2284224; active = hit-call score of the fitted dose curve at least 0.9, where 1 is the maximum;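 also: human neural progenitor cells hNP1 derived from WA09 embryonic stem cells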). An outline of the steps: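 Human neuroprogenitors (hNP1, WA09 lineage) receive test chemical after 40 to 44 hours of attachment. A four-hour BrdU pulse begins twenty hours later, followed by fixation and high content imaging; signal is referenced to DMSO controls.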

Assay [12] in a line: CCTE_Mundy_HCI_hN2_NOG_NeuriteCount: CCTE's Neurite Outgrowth Assay in human hN2 cells for Neurite Count, Mundy Lab (AID 2284219; active = hit-call score of the fitted dose curve at least 0.9, where 1 is the maximum). An outline of the steps:
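In this morphology assay, hNP1-derived neurons received test chemical 2 h post-plating and were fixed two days later in warm paraformaldehyde/sucrose containing Hoechst 33342. Neurites, labelled by rabbit anti-βIII-tubulin (1:800) and Alexa Fluor-488 (1:500), were counted automatically.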

Assay [13] can be described thus: CCTE_Mundy_HCI_hN2_NOG_NeuriteLength: CCTE's Neurite Outgrowth Assay in human hN2 cells for Neurite Length, Mundy Lab (AID 2284220; active = hit-call score of the fitted dose curve at least 0.9, where 1 is the maximum). An outline of the steps: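 Using βIII-tubulin immunofluorescence and Hoechst nuclear counterstain, this component quantifies neurite length in hNP1-derived neurons.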
Assay [14] in a line: CCTE_Mundy_HCI_hN2_NOG_NeuronCount: CCTE's Neurite Outgrowth Assay in human hN2 cells for Neuron Count, Mundy Lab (AID 2284221; active = hit-call score of the fitted dose curve at least 0.9, where 1 is the maximum). An outline of the steps:
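Read-out is the number of betaIII-tubulin-positive neurons imaged by automated high-content analysis, with DMSO as negative control.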

Assay [15] in a line: TAMU_PeakParms_SingleDonor1434_Chronotropy: Texas A&M University (TAMU) 1.5-hr Human Induced Pluripotent Stem Cell (iPSC)-derived Cardiomyocytes Calcium (Ca+2) Flux Assay for Cardiotoxicity: Chronotropy (changes in peak frequency) (AID 2284217). The conditions noted are these: actives raise or lower the signal. An outline of the steps:
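iPSC-derived cardiomyocytes (single donor 1434) dosed at 0.2, 1, 10 and 100 uM in 0.5% DMSO for 1.5 h at 37C; Ca2+ dye fluorescence gave average beat frequency. Zero-beat points removed; bidirectional fit versus DMSO, POD as EC05.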

The term AC50 denotes the concentration at which the activity in the assay is half-maximal. As to `COP(=O)(OC)OC(Br)C(Cl)(Cl)Br` (stereo not drawn), the AC50 in [1] was 50.1 µM (active); in [2] it was 26.6 µM (active); in assay [5], 50 µM (active) and 27.8 µM (active); in [6], 31.5 µM (active) and 30.7 µM (active); in assay [7], 32.5 µM (active) and 41.6 µM (active); in [8], 50 µM (active) and 10.7 µM (active). The concentration at half-maximal activity (AC50) is 23.2 µM (active) and 9.92 µM (active) in [9]; 9.92 µM (active) in assay [10]; 14 µM (active) and 16.7 µM (active) in assay [11]. The compound was classed as inactive in [3], in assay [4] and in assay [10].

As for `COP(=O)(NC(C)=O)SC` (stereo not drawn), the result in assay [1], in assay [2], in assay [3], in assay [4], in assay [5] and in [6] was inactive. The call in assay [7], in [8], in assay [9], in assay [12], in assay [13] and in assay [10] was inactive.

With `CCOP(=S)(Oc1cnc(C(C)(C)C)nc1)OC(C)C` (stereo not drawn), the half-maximal activity concentration (AC50) was 12.8 µM (active) in assay [1]; 16.5 µM (active) in assay [4]; 25.2 µM (active) in [5]; 26.4 µM (active) in assay [6]; 20.1 µM (active) in [7]; 16.2 µM (active) in assay [8]. The AC50 is 16.6 µM (active) in assay [9], 79.3 µM (active) in assay [14], 14.6 µM (active) in [10] and 77.6 µM (active) in assay [11]. The compound was called inactive in assay [2], in assay [3], in assay [4], in [5], in [6] and in assay [7]. Further, the compound was classed as inactive in assay [8], in assay [9], in assay [12], in assay [13], in assay [10] and in assay [11].

In the case of `CCOP(=S)(OCC)Oc1ccc([N+](=O)[O-])cc1`, the half-maximal activity concentration (AC50) is 20.9 µM (active) in assay [4]; 2.98 µM (active) in assay [5]; 23.7 µM (active) in [6]; 15 µM (active) in [7]; 15 µM (active) in assay [8]; 15 µM (active) in assay [9]. The outcome in [15] and in assay [10] was inactive.

Turning to `C=C(C)[C@H]1Cc2c(ccc3c2O[C@@H]2COc4cc(OC)c(OC)cc4[C@@H]2C3=O)O1`, the AC50 in assay [1] was 0.0427 µM (active); in assay [2], 756 nM (active) and 41.6 nM (active); in [3], 329 nM (active); in assay [6] it was 0.053 µM (active). Besides, the compound was called inactive in assay [1], in [3] and in assay [15].

As for `CCOP(=O)(OCC)Oc1cc(C)nc(C(C)C)n1`, the compound was classed as inactive in assay [1], in assay [2], in assay [3], in [4], in [5] and in assay [6]. Moreover, the outcome in assay [7], in [8], in [9], in assay [10] and in [11] was inactive.

For `S=C1NCCN1`, the outcome in assay [1], in [2], in assay [3], in assay [4], in [5] and in assay [6] was inactive. Also, the result in assay [7], in assay [8], in [9], in assay [10] and in [11] was inactive.
